Where “and” joins values, the source holds several entries; their conditions need not be identical. Identical values can stand only once. Values without a mark were called inactive. Records with an inconclusive call do not appear. Calls of active or inactive are those of the source. Unless noted, calls follow the shape of the full dose curve.

For assay [1], the target named is Glucocorticoid receptor (Homo sapiens) (UniProt P04150). The assay is described as follows: qHTS assay for small molecule agonists of glucocorticoid receptor signaling (AID 588532; active = well fitted curve in the direction sought with a large enough effect in the signal ratio, with a control signal flat; the % refers to the signal ratio;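 also: 100% = dexamethasone at 0.1 µM and 0% = DMSO only wells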). The conditions noted are these: HeLa MMTV-bla, beta-lactamase ratio, agonist, 18 h; active compounds read high; percent of dexamethasone control, DMSO zero. Summed up: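 Stimulation of a glucocorticoid response element-driven beta-lactamase gene was measured in HeLa cells. Responses were scaled between DMSO basal and 0.1 uM dexamethasone, then fitted for half-maximal stimulation.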
Sequence of Glucocorticoid receptor (Homo sapiens) (P04150 whole entry, looked up): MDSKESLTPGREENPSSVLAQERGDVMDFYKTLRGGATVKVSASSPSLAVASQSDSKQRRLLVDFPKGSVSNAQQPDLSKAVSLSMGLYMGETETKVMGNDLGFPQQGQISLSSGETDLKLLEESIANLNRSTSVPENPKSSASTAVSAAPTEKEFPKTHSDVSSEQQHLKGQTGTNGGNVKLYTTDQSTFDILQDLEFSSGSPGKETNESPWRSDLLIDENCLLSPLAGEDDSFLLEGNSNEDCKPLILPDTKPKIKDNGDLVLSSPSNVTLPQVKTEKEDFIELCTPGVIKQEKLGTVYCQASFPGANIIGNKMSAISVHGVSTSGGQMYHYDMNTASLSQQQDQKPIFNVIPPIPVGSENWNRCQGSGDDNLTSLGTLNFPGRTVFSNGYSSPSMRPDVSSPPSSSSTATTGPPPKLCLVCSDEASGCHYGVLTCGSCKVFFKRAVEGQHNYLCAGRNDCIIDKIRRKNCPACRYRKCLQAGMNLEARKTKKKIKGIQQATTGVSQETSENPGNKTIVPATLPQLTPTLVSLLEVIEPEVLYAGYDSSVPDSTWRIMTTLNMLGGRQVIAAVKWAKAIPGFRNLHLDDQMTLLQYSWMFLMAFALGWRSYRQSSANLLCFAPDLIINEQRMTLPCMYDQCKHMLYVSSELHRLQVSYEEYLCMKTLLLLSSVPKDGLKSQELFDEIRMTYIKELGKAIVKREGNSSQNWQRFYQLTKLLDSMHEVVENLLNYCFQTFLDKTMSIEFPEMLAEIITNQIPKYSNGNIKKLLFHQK

For assay [2] the target is unchanged. The assay is described as follows: qHTS assay for small molecule antagonists of glucocorticoid receptor signaling (AID 588533; active = well fitted inhibition curve with a large enough effect in the signal ratio, with a control signal flat, not every such curve was filed as active; the % refers to the signal ratio;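 also: cells stimulated with 2 nM dexamethasone as agonist; % is scaled to controls: 0 for no effect and ±100 for the full control effect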). Summed up:
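Antagonist-mode qHTS: compound titrations added to GRE-bla HeLa cells, then dexamethasone 2 nM final; 18 h, 37 C. CCF4 FRET fluorescence normalized to dexamethasone and DMSO; IC50 from Hill fit.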

Assay [3] has as its target Bile acid receptor (Homo sapiens) (UniProt Q96RI1). The assay is described as follows: qHTS assay for small molecule antagonists of farnesoid X receptor signaling (AID 588526). Also: % is scaled to controls: 0 for no effect and ±100 for the full control effect. An outline of the steps:
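Concentration-response titrations were fitted to the Hill equation for half-maximal inhibition and maximal response, with data normalised to 50 uM chenodeoxycholic acid and DMSO control wells. Cells: FXR-UAS-bla HEK293T, dialyzed FBS.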

Assay [4] has as its target Ubiquitin carboxyl-terminal hydrolase 1 (Homo sapiens) (UniProt O94782). The assay is described as follows: Inhibitors of USP1/UAF1: Pilot qHTS (AID 504865; active = well fitted inhibition curve with a large enough effect;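 also: rhodamine fluorescence freed from ubiquitin-rhodamine substrate followed over time; top concentration of the series differs between compounds; % is scaled to controls: 0 for no effect and ±100 for the full control effect; nearly all actives have a fitted effect of over 35% in size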). An outline of the steps:
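In 50mM HEPES pH 7.8 containing 0.5mM EDTA, 1mM TCEP, 0.1 mg/ml BSA and 0.01% Tween-20, 1nM USP1/UAF1 is exposed to compound for 15 min, then Ub-Rho (150nM final) is added and fluorescence is read over time.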

In assay [5] the target is DNA dC->dU-editing enzyme APOBEC-3G (Homo sapiens) (UniProt Q9HC16). The assay is described as follows: qHTS for inhibitors of Vif-A3G interactions: Validation (AID 588379; active = well fitted inhibition curve with a large enough effect; also: 0% is about no effect). An outline of the steps:
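HeLa cells stably expressing Vif and A3G-eYFP, 700 cells/well, incubated overnight at 37 deg C, then exposed to compound overnight at 37 deg C. Inhibition of Vif-mediated degradation read as increased yellow fluorescence (Ex 488/Em 500-530) by laser-scanning cytometry.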

The target in assay [6] is Estrogen receptor (Homo sapiens) (UniProt P03372). The assay is described as follows: qHTS assay for small molecule antagonists of estrogen receptor alpha signaling (AID 588513; active = well fitted curve in the direction sought with a large enough effect in the signal ratio, with a control signal flat, not every such curve was filed as active; the % refers to the signal ratio; also: % is scaled to controls: 0 for no effect and ±100 for the full control effect). Summed up:
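Fluorescence from CCF4 substrate after 2 h at room temperature gave reporter activity; cells had been exposed to compound and 0.5nM 17-beta-estradiol for 18 h at 37 C. Hill-equation fitting yielded IC50 and maximal response.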

The target is the same in assay [7]. The assay is described as follows: qHTS assay for small molecule agonists of estrogen receptor alpha signaling (AID 588514).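 Also: 0% = vehicle only and 100% = reference agonist; nearly all actives have a fitted effect of over 70% in size.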 Summed up: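 Cells were plated at 5000/well, incubated 4 hrs at 37 C, dosed with compound titration series, incubated 18 hrs at 37 C, loaded with CCF4 dye for 2 hrs at RT, then fluorescence was read.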
Assay [8] deals with Androgen receptor (Homo sapiens) (UniProt P10275). The assay is described as follows: qHTS assay for small molecule antagonists of androgen receptor signaling (AID 588516; active = well fitted curve in the direction sought with a large enough effect in the signal ratio, with a control signal flat, not every such curve was filed as active; the % refers to the signal ratio; also: % is scaled to controls: 0 for no effect and ±100 for the full control effect). An outline of the steps: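 Cells were plated and incubated 5 h, compounds added in titration, then R1881 (10 nM final) as agonist. After 16 h at 37 C, CCF4 substrate was loaded for 2 h at room temperature and fluorescence measured.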
Sequence of Androgen receptor (Homo sapiens) (P10275 whole entry, looked up): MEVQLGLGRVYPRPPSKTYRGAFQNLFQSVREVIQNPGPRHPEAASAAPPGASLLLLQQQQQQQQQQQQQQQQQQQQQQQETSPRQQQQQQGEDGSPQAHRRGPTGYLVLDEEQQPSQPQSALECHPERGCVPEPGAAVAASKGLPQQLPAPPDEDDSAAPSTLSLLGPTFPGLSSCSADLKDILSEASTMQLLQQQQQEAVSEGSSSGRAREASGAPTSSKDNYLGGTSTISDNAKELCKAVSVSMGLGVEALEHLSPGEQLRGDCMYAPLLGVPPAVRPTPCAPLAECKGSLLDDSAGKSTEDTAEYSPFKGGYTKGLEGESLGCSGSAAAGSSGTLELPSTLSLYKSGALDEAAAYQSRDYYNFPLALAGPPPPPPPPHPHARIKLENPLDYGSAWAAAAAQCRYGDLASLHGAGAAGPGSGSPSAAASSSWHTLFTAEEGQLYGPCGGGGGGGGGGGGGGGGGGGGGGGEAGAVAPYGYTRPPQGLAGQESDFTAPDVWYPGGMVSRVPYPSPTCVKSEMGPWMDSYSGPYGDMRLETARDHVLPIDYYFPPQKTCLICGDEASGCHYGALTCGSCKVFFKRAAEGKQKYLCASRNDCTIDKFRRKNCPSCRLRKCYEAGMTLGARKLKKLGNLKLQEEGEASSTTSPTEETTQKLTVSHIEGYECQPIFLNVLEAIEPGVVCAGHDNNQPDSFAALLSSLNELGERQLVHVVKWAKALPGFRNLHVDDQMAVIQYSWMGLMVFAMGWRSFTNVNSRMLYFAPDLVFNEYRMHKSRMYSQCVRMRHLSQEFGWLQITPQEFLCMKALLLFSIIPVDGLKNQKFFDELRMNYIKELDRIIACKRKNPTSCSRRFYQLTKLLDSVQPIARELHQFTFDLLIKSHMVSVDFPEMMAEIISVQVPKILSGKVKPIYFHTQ

The target is the same in assay [9]. The assay is described as follows: qHTS assay for small molecule agonists of androgen receptor signaling (AID 588515; active = well fitted curve in the direction sought with a large enough effect in the signal ratio, with a control signal flat; the % refers to the signal ratio; also: % is scaled to controls: 0 for no effect and ±100 for the full control effect). The conditions noted are these: AR-UAS-bla HEK293, beta-lactamase ratio, agonist 16 h; active compounds read high. Summed up:
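EC50 and efficacy came from Hill fits of titrations (up to 92 uM) normalized to 30 nM R1881 as 100% and DMSO as 0%. Compound exposure was 16 h at 37 C on AR-UAS-bla HEK293 cells, with a 405/460/530 nm CCF4 fluorescence read.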

Sequence of Bile acid receptor (Homo sapiens) (Q96RI1 whole entry, looked up): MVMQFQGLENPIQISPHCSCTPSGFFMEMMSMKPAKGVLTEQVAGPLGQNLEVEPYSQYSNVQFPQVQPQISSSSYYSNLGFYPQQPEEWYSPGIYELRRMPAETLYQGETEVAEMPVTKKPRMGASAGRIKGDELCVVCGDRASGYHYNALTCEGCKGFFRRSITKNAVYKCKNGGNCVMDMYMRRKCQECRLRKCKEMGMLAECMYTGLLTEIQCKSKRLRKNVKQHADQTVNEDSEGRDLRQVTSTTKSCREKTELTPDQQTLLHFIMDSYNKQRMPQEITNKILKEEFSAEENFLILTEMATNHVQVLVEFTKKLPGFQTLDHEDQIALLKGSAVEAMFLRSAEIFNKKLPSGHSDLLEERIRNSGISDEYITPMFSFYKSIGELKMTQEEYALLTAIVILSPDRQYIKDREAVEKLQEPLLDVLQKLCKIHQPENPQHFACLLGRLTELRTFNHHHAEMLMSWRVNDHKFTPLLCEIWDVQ
Sequence of Ubiquitin carboxyl-terminal hydrolase 1 (Homo sapiens) (O94782 whole entry, looked up): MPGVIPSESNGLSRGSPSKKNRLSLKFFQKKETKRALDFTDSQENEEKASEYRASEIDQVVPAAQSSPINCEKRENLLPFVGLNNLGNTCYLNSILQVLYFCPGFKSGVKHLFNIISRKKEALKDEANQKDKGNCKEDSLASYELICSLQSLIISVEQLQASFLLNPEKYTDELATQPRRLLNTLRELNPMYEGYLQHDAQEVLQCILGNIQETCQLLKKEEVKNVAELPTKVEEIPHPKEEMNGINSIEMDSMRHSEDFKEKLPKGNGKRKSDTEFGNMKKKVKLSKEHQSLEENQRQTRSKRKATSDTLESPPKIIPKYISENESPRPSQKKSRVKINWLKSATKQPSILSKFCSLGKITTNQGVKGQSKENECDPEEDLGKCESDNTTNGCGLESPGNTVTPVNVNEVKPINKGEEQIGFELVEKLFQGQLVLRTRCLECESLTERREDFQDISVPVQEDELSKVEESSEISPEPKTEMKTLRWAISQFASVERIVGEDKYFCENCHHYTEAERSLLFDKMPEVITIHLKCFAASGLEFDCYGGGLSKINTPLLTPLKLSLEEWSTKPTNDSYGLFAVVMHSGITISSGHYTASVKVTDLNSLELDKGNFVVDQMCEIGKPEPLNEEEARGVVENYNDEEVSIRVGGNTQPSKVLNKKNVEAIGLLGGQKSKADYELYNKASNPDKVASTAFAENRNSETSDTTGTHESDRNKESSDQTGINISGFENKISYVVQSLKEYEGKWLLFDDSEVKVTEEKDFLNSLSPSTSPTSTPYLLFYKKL
Sequence of Estrogen receptor (Homo sapiens) (P03372 whole entry, looked up): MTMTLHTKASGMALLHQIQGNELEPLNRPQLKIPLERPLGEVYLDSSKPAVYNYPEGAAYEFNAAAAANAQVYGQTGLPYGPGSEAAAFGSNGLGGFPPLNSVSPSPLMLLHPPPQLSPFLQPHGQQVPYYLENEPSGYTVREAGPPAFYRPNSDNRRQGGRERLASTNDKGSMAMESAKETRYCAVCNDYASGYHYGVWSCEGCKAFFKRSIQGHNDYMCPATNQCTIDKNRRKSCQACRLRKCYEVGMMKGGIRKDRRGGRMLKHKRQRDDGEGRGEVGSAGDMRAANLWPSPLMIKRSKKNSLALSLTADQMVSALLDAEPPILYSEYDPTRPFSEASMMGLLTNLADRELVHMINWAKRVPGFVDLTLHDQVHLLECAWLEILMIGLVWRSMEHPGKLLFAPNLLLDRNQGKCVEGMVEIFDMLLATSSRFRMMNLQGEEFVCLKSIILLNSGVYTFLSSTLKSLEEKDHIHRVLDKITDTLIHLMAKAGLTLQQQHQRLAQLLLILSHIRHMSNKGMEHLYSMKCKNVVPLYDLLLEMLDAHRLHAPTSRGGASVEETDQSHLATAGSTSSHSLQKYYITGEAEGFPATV
Sequence of DNA dC->dU-editing enzyme APOBEC-3G (Homo sapiens) (Q9HC16 whole entry, looked up): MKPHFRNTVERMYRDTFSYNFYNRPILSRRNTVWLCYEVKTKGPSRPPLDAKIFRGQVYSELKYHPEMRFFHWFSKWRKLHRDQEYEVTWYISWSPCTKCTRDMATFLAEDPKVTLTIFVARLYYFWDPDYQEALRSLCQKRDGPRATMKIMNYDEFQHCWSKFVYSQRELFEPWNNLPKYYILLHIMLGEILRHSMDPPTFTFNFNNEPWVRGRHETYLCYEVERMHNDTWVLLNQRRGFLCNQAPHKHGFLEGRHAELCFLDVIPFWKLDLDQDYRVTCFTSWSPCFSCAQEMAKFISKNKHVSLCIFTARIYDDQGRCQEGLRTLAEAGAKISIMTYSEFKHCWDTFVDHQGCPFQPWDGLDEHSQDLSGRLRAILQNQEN

Consider `CN1C(=O)c2ccccc2C1=O`, for which the activation in assay [1] is -9.8%. For the same compound, in assay [2], the call was inactive.

`CCCCC(CC)COC(=O)c1ccccc1C(=O)O` (stereo not given): the compound was called inactive in [2].

For `c1ccc2occc2c1`, the compound was classed as inactive in assay [3].

In the case of `Cc1cc(C(C)(C)C)c(O)c(C(C)(C)C)c1`, in assay [4], the Potency entry is “inactive”. Besides, the compound was called inactive in assay [3] and in assay [2]. In assay [1], the activation was -5.33% and 4.56%.

`Nc1c[n+](N2CCOCC2)no1`: in [4], the Potency result was “inactive”. Further, the compound was called inactive in [5].

With `Cc1ccc2c(Cl)cc(Cl)c(O)c2n1`, the Potency result in [4] was “inactive”.

As for `COc1cc(C=O)ccc1O`, the Potency result in [4] was “inactive”. Besides, the compound was called inactive in assay [5], in assay [6], in assay [7], in [8] and in [3].

Regarding `Nc1cccc2c(N)cccc12`, the call in assay [7] and in assay [3] was inactive. The activation in assay [9] was -5.98% and -0.762%.

Regarding `CC(C)C(C)(C)C(C)(C)C(C)(C)S`, the call in assay [6], in [7] and in assay [8] was inactive. Moreover, in [9], the activation was -7.25% and 10.8%.

In the case of `Brc1ccccc1-c1ccccc1`, in [1], the activation was 8.87%.

Take `Cc1ccc(O)cc1`: the Potency entry in [4] was “inactive”. In addition, in assay [3], the compound was called inactive. In addition, the activation in [1] is -6.73%.

On to `CCCC(=O)c1cc(O)c(O)cc1O`, for which the result in assay [6], in assay [7] and in assay [3] was inactive. The activation in [9] is -9.57%; in [1], 7.26%.

With `CC(=O)OC/C=C(C)/C=C/C=C(C)/C=C/C1=C(C)CCCC1(C)C`, the Potency result in assay [4] was “inactive”. In addition, the result in assay [6] and in assay [7] was inactive.

As to `CC(C)(C)c1ccc(O)c(O)c1`, the compound was called inactive in assay [3] and in assay [2]. For the same compound, the activation in assay [1] is 27.4% and -11.3%.

As for `O=C(Oc1ccccc1)c1ccccc1O`, the outcome in assay [7] and in assay [2] was inactive.

Regarding `CCN(CC)CCOc1ccc(/C(=C(\Cl)c2ccccc2)c2ccccc2)cc1`, the activation in [9] is -16%; in [1], 7.97%. Also, the outcome in assay [8] and in assay [2] was inactive.

In the case of `C[C@@H](C1=C(CCN(C)C)Cc2ccccc21)c1ccccn1`, the Potency result in [4] is “inactive”. Besides, the result in assay [5] was inactive.

For the compound `Oc1ccccc1`, the call in [3] was inactive.

For `O=C(NO)c1ccccc1`, the compound was classed as inactive in assay [3] and in assay [2]. For the same compound, the activation in assay [1] was -5.9%.

`NCC(=O)O`: in [4], the Potency result is “inactive”. The compound was classed as inactive in assay [5].

As for `Nc1ccc(O)cc1`, the compound was classed as inactive in [6] and in [3]. Further, the activation in assay [1] is 1.91%.

`COC(=O)c1c(Cl)c(Cl)c(C(=O)OC)c(Cl)c1Cl`: the Potency result in assay [4] was “inactive”. Also, the call in assay [7], in assay [3] and in assay [2] was inactive. The activation in assay [1] is -1.01%.

Take `CC(=O)OCC[N+](C)(C)C`: the Potency result in assay [4] was “inactive”.

In the case of `O=C(c1ccccc1)c1ccccc1`, the activation in assay [9] is 19.2% and -0.683%; in assay [1], -1.61% and 0.77%. Besides, the result in assay [8], in assay [3] and in assay [2] was inactive.

With `C1=CC2C3C=CC(C3)C2C1` (stereo not given), the activation in assay [1] is -4.75%.

For `Cc1ncc(CO)c(CO)c1O`, in assay [4], the Potency result is “inactive”. The call in [3] was inactive.

The values above are taken from PubChem BioAssay (NCATS).
